Test results reported in PubChem BioAssay AID1159580 (chemical genetic matrix, 2015).
In all, about 5,500 compounds went through this assay and about 2,000 (36%) were called active. Inconclusive results (about 18%) are left out. Rule as the data show it: active = normalized growth mostly below about 0.91 (no sharp cut-off); inconclusive = no clear call, values can overlap the other calls; inactive = mostly above about 0.92. This is one part of the list.

Assay: chemical genetic growth profiling, strain panel (AID 1159580);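 also: tested at 20 µM; growth read once vehicle control cultures reached saturation at 30 °C; 1 = growth at the plate median or of vehicle wells; lower values mean less growth of the strain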
Conditions: growth OD
[1] = S. cerevisiae deletion strains, locus YDL101C, strain DUN1, stronger effect = lower value
[2] = S. cerevisiae deletion strains, locus YHR030C, strain SLT2, stronger effect = lower value
[3] = S. cerevisiae deletion strains, locus YJL095W, strain BCK1, stronger effect = lower value
[4] = S. cerevisiae deletion strains, locus YOR061W, strain CKA2, stronger effect = lower value

Measured: normalized growth

CC(C)CC(NC(=O)OCC1c2ccccc2-c2ccccc21)C(=O)O (configuration not stated)
inactive: S. cerevisiae deletion strains, locus YAL013W, strain DEP1, stronger effect = lower value 1.01 | S. cerevisiae deletion strains, locus YBR021W, strain FUR4, stronger effect = lower value 0.994 | S. cerevisiae deletion strains, locus YBR229C, strain ROT2, stronger effect = lower value 0.997 | S. cerevisiae deletion strains, locus YCL029C, strain bik1, stronger effect = lower value 1.03 | S. cerevisiae deletion strains, locus YDL035C, strain GPR1, stronger effect = lower value 0.998 | S. cerevisiae deletion strains, locus YDL074C, strain BRE1, stronger effect = lower value 1 | [1] 1.02 | S. cerevisiae deletion strains, locus YDL134C, strain PPH21, stronger effect = lower value 0.986 | S. cerevisiae deletion strains, locus YDL185W, strain tfp1, stronger effect = lower value 0.998 | S. cerevisiae deletion strains, locus YDL192W, strain arf1, stronger effect = lower value 1.01 | S. cerevisiae deletion strains, locus YDR101C, strain arx1, stronger effect = lower value 1.01 | S. cerevisiae deletion strains, locus YDR150W, strain NUM1, stronger effect = lower value 0.995 | S. cerevisiae deletion strains, locus YDR162C, strain NBP2, stronger effect = lower value 1.01 | S. cerevisiae deletion strains, locus YDR318W, strain mcm21, stronger effect = lower value 1.02 | S. cerevisiae deletion strains, locus YDR388W, stronger effect = lower value 1.01 | S. cerevisiae deletion strains, locus YDR502C, strain sam2, stronger effect = lower value 1.02 | S. cerevisiae deletion strains, locus YEL061C, strain CIN8, stronger effect = lower value 0.997 | S. cerevisiae deletion strains, locus YER110C, stronger effect = lower value 1.02 | S. cerevisiae deletion strains, locus YER155C, strain BEM2, stronger effect = lower value 1 | S. cerevisiae deletion strains, locus YER167W, strain BCK2, stronger effect = lower value 0.995 | S. cerevisiae deletion strains, locus YGL078C, strain dbp3, stronger effect = lower value 1 | S. cerevisiae deletion strains, locus YGL086W, strain mad1, stronger effect = lower value 0.981 | S. cerevisiae deletion strains, locus YGL248W, strain PDE1, stronger effect = lower value 1 | S. cerevisiae deletion strains, locus YGR078C, strain PAC10, stronger effect = lower value 1.02 | S. cerevisiae deletion strains, locus YGR135W, strain pre9, stronger effect = lower value 1.02 | S. cerevisiae deletion strains, locus YGR229C, strain SMI1, stronger effect = lower value 0.982 | S. cerevisiae deletion strains, locus YGR252W, strain gcn5, stronger effect = lower value 0.916 | [2] 1.01 | S. cerevisiae deletion strains, locus YHR079C, strain IRE1 (second series), stronger effect = lower value 1.01 | S. cerevisiae deletion strains, locus YHR094C, strain hxt1, stronger effect = lower value 0.997 | S. cerevisiae deletion strains, locus YHR129C, strain ARP1, stronger effect = lower value 1.01 | S. cerevisiae deletion strains, locus YHR200W, strain rpn10, stronger effect = lower value 1.01 | S. cerevisiae deletion strains, locus YIL066C, strain RNR3, stronger effect = lower value 1.02 | S. cerevisiae deletion strains, locus YIL073C, strain SPO22, stronger effect = lower value 1.03 | S. cerevisiae deletion strains, locus YIL125W, strain kgd1, stronger effect = lower value 0.992 | S. cerevisiae deletion strains, locus YIR030C, strain dcg1, stronger effect = lower value 1 | [3] 1.07 | S. cerevisiae deletion strains, locus YJL134W, strain LCB3, stronger effect = lower value 1 | S. cerevisiae deletion strains, locus YJL168C, strain set2, stronger effect = lower value 1.01 | S. cerevisiae deletion strains, locus YJL187C, strain SWE1 (second series), stronger effect = lower value 1.02 | S. cerevisiae deletion strains, locus YJR043C, strain POL32, stronger effect = lower value 1.02 | S. cerevisiae deletion strains, locus YJR075W, strain HOC1, stronger effect = lower value 0.997 | S. cerevisiae deletion strains, locus YKL009W, strain mrt4, stronger effect = lower value 0.969 | S. cerevisiae deletion strains, locus YKL068W, stronger effect = lower value 0.997 | S. cerevisiae deletion strains, locus YKL085W, strain MDH1 (second series), stronger effect = lower value 1 | S. cerevisiae deletion strains, locus YKL085W, strain MDH1, stronger effect = lower value 1 | S. cerevisiae deletion strains, locus YKL190W, strain CNB1, stronger effect = lower value 0.985 | S. cerevisiae deletion strains, locus YKR001C, strain vps1, stronger effect = lower value 1.06 | S. cerevisiae deletion strains, locus YLR039C, strain RIC1, stronger effect = lower value 1.05 | S. cerevisiae deletion strains, locus YLR058C, strain SHM2, stronger effect = lower value 0.997 | S. cerevisiae deletion strains, locus YLR102C, strain apc9, stronger effect = lower value 1.01 | S. cerevisiae deletion strains, locus YLR262C, strain YPT6, stronger effect = lower value 1.11 | S. cerevisiae deletion strains, locus YLR268W, strain sec22, stronger effect = lower value 1.06 | S. cerevisiae deletion strains, locus YLR330W, strain CHS5, stronger effect = lower value 0.984 | S. cerevisiae deletion strains, locus YLR342W, strain FKS1 (second series), stronger effect = lower value 0.985 | S. cerevisiae deletion strains, locus YLR371W, strain rom2, stronger effect = lower value 1.01 | S. cerevisiae deletion strains, locus YLR418C, strain cdc73, stronger effect = lower value 1 | S. cerevisiae deletion strains, locus YML016C, strain PPZ1, stronger effect = lower value 0.995 | S. cerevisiae deletion strains, locus YML032C, strain rad52, stronger effect = lower value 1.01 | S. cerevisiae deletion strains, locus YML124C, strain tub3, stronger effect = lower value 1 | S. cerevisiae deletion strains, locus YMR078C, strain ctf18, stronger effect = lower value 1.01 | S. cerevisiae deletion strains, locus YMR223W, strain ubp8, stronger effect = lower value 0.982 | S. cerevisiae deletion strains, locus YMR263W, strain SAP30, stronger effect = lower value 1.01 | S. cerevisiae deletion strains, locus YMR307W, strain GAS1, stronger effect = lower value 0.985 | S. cerevisiae deletion strains, locus YNL067W, strain RPL9B, stronger effect = lower value 1.03 | S. cerevisiae deletion strains, locus YNL128W, strain TEP1, stronger effect = lower value 1.02 | S. cerevisiae deletion strains, locus YNL153C, strain GIM3, stronger effect = lower value 1.02 | S. cerevisiae deletion strains, locus YNL233W, strain BNI4, stronger effect = lower value 1.01 | S. cerevisiae deletion strains, locus YNL250W, strain rad50, stronger effect = lower value 0.996 | S. cerevisiae deletion strains, locus YNL271C, strain bni1, stronger effect = lower value 1 | S. cerevisiae deletion strains, locus YNL298W, strain CLA4, stronger effect = lower value 0.994 | S. cerevisiae deletion strains, locus YNL307C, strain MCK1, stronger effect = lower value 1.02 | S. cerevisiae deletion strains, locus YNL322C, strain KRE1, stronger effect = lower value 1 | S. cerevisiae deletion strains, locus YNR052C, strain pop2, stronger effect = lower value 1.01 | S. cerevisiae deletion strains, locus YOL006C, strain TOP1, stronger effect = lower value 1.1 | S. cerevisiae deletion strains, locus YOL012C, strain htz1 1.27 | S. cerevisiae deletion strains, locus YOL147C, strain pex11, stronger effect = lower value 1.01 | [4] 0.991 | S. cerevisiae deletion strains, locus YOR069W, strain VPS5, stronger effect = lower value 1 | S. cerevisiae deletion strains, locus YOR136W, strain idh2, stronger effect = lower value 0.99 | S. cerevisiae deletion strains, locus YOR144C, strain elg1, stronger effect = lower value 1 | S. cerevisiae deletion strains, locus YOR184W, strain ser1, stronger effect = lower value 1.05 | S. cerevisiae deletion strains, locus YOR316C, strain cot1, stronger effect = lower value 1.01 | S. cerevisiae deletion strains, locus YPL055C, strain LGE1, stronger effect = lower value 0.963 | S. cerevisiae deletion strains, locus YPL241C, strain CIN2, stronger effect = lower value 0.993 | S. cerevisiae deletion strains, locus YPR119W, strain clb2, stronger effect = lower value 1 | S. cerevisiae deletion strains, locus YPR141C, strain kar3, stronger effect = lower value 0.999 | S. cerevisiae deletion strains, locus YPR163C, strain tif3, stronger effect = lower value 1.02 | S. cerevisiae deletion strains, locus YPR167C, strain met16, stronger effect = lower value 1.01 | S. cerevisiae deletion strains, strain wtn01, stronger effect = lower value 1.04 | S. cerevisiae strains, strain wild type, stronger effect = lower value 1

O=C(Nc1ccc(F)cc1F)c1cc(Cl)c(-n2cccc2)c(Cl)c1
inactive: S. cerevisiae deletion strains, locus YAR019C, strain CDC15, stronger effect = lower value 0.975 | S. cerevisiae deletion strains, locus YBL105C, strain PKC1, stronger effect = lower value 0.972 | S. cerevisiae deletion strains, locus YBR135W, strain CKS1, stronger effect = lower value 0.971 | S. cerevisiae deletion strains, locus YBR136W, strain MEC1, stronger effect = lower value 0.969 | S. cerevisiae deletion strains, locus YBR160W, strain CDC28, stronger effect = lower value 0.973 | S. cerevisiae deletion strains, locus YDL017W, strain CDC7, stronger effect = lower value 0.974 | S. cerevisiae deletion strains, locus YDL028C, strain MPS1, stronger effect = lower value 0.969 | [1] 0.984 | S. cerevisiae deletion strains, locus YDL108W, strain KIN28, stronger effect = lower value 0.974 | S. cerevisiae deletion strains, locus YDL132W, strain cdc53, stronger effect = lower value 0.976 | S. cerevisiae deletion strains, locus YDL214C, strain PRR2, stronger effect = lower value 0.942 | S. cerevisiae deletion strains, locus YDR052C, strain DBF4, stronger effect = lower value 0.98 | S. cerevisiae deletion strains, locus YDR054C, strain cdc34, stronger effect = lower value 0.961 | S. cerevisiae deletion strains, locus YDR226W, strain ADK1, stronger effect = lower value 0.97 | S. cerevisiae deletion strains, locus YDR477W, strain SNF1, stronger effect = lower value 0.936 | S. cerevisiae deletion strains, locus YER123W, strain YCK3, stronger effect = lower value 0.905 | S. cerevisiae deletion strains, locus YER133W, strain GLC7, stronger effect = lower value 0.898 | S. cerevisiae deletion strains, locus YFL009W, strain cdc4, stronger effect = lower value 0.97 | S. cerevisiae deletion strains, locus YFL029C, strain CAK1, stronger effect = lower value 0.967 | S. cerevisiae deletion strains, locus YFR003C, strain YPI1, stronger effect = lower value 0.975 | S. cerevisiae deletion strains, locus YFR019W, strain FAB1, stronger effect = lower value 0.944 | S. cerevisiae deletion strains, locus YFR028C, strain CDC14, stronger effect = lower value 0.977 | S. cerevisiae deletion strains, locus YGR040W, strain KSS1, stronger effect = lower value 0.94 | S. cerevisiae deletion strains, locus YGR052W, strain FMP48, stronger effect = lower value 0.984 | S. cerevisiae deletion strains, locus YGR092W, strain DBF2, stronger effect = lower value 0.942 | S. cerevisiae deletion strains, locus YHR079C, strain IRE1, stronger effect = lower value 0.864 | S. cerevisiae deletion strains, locus YHR082C, strain KSP1, stronger effect = lower value 1.05 | S. cerevisiae deletion strains, locus YHR205W, strain SCH9, stronger effect = lower value 0.911 | S. cerevisiae deletion strains, locus YIL147C, strain SLN1, stronger effect = lower value 0.976 | [3] 0.866 | S. cerevisiae deletion strains, locus YJL128C, strain PBS2, stronger effect = lower value 0.953 | S. cerevisiae deletion strains, locus YJL157C, strain FAR1, stronger effect = lower value 0.934 | S. cerevisiae deletion strains, locus YJR016C, strain ILV3, stronger effect = lower value 0.985 | S. cerevisiae deletion strains, locus YJR066W, strain TOR1 (second series), stronger effect = lower value 0.869 | S. cerevisiae deletion strains, locus YJR066W, strain TOR1, stronger effect = lower value 0.993 | S. cerevisiae deletion strains, locus YKL048C, strain ELM1, stronger effect = lower value 0.953 | S. cerevisiae deletion strains, locus YKL067W, strain YNK1, stronger effect = lower value 0.928 | S. cerevisiae deletion strains, locus YKL101W, strain HSL1, stronger effect = lower value 0.929 | S. cerevisiae deletion strains, locus YKL193C, strain SDS22, stronger effect = lower value 0.983 | S. cerevisiae deletion strains, locus YKL203C, strain TOR2, stronger effect = lower value 0.968 | S. cerevisiae deletion strains, locus YLR133W, strain CKI1, stronger effect = lower value 0.942 | S. cerevisiae deletion strains, locus YLR403W, strain SFP1, stronger effect = lower value 0.902 | S. cerevisiae deletion strains, locus YML070W, strain DAK1, stronger effect = lower value 0.925 | S. cerevisiae deletion strains, locus YMR001C, strain CDC5, stronger effect = lower value 0.973 | S. cerevisiae deletion strains, locus YMR205C, strain PFK2 (second series), stronger effect = lower value 0.959 | S. cerevisiae deletion strains, locus YMR277W, strain FCP1, stronger effect = lower value 0.963 | S. cerevisiae deletion strains, locus YNL006W, strain LST8, stronger effect = lower value 0.977 | S. cerevisiae deletion strains, locus YNL020C, strain ARK1, stronger effect = lower value 0.911 | S. cerevisiae deletion strains, locus YNL161W, strain CBK1, stronger effect = lower value 0.967 | S. cerevisiae deletion strains, locus YNL183C, strain NPR1, stronger effect = lower value 0.951 | S. cerevisiae deletion strains, locus YNL207W, strain RIO2, stronger effect = lower value 0.97 | S. cerevisiae deletion strains, locus YNL222W, strain SSU72, stronger effect = lower value 0.977 | S. cerevisiae deletion strains, locus YNL307C, strain MCK1 (second series), stronger effect = lower value 0.926 | S. cerevisiae deletion strains, locus YOL078W, strain AVO1, stronger effect = lower value 0.981 | S. cerevisiae deletion strains, locus YOL136C, strain PFK27, stronger effect = lower value 0.925 | [4] 0.926 | S. cerevisiae deletion strains, locus YOR119C, strain RIO1, stronger effect = lower value 0.999 | S. cerevisiae deletion strains, locus YOR231W, strain MKK1, stronger effect = lower value 0.88 | S. cerevisiae deletion strains, locus YOR329C, strain SCD5, stronger effect = lower value 0.968 | S. cerevisiae deletion strains, locus YPL031C, strain PHO85, stronger effect = lower value 0.922 | S. cerevisiae deletion strains, locus YPL153C, strain RAD53, stronger effect = lower value 0.928 | S. cerevisiae deletion strains, locus YPL204W, strain HRR25, stronger effect = lower value 0.908 | S. cerevisiae deletion strains, locus YPL209C, strain IPL1, stronger effect = lower value 0.975 | S. cerevisiae deletion strains, locus YPR025C, strain CCL1, stronger effect = lower value 0.968 | S. cerevisiae deletion strains, locus YPR106W, strain ISR1, stronger effect = lower value 0.978 | S. cerevisiae deletion strains, locus YPR111W, strain DBF20, stronger effect = lower value 0.962 | S. cerevisiae deletion strains, strain NNK1, stronger effect = lower value 0.977 | S. cerevisiae deletion strains, strain TSCII, stronger effect = lower value 0.968
active: [2] 0.784 | S. cerevisiae deletion strains, locus YLR113W, strain HOG1, stronger effect = lower value 0.788 | S. cerevisiae deletion strains, locus YPL256C, strain CLN2, stronger effect = lower value 0.829
